The source of these data is PubChem BioAssay AID1022 (Emory University Molecular Libraries Screening Center, 2008).

Where “and” joins values, the source holds several entries; their conditions need not be identical. Equal values may be shown once. The whole screen tested about 220,000 compounds, of which about 3,300 (1.5%) were called active.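 Rule for the calls: active = compounds that cut the protein-peptide binding signal by more than 50% relative to plate controls in a single-dose test; inactive = the rest.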 Many of the other results were omitted from the sample, so actives are more common in it than they were. More than one record can exist for a structure, and the calls need not agree.

By inhibition is commonly meant the drop in the measured response relative to a control, in per cent.

Sequence of Induced myeloid leukemia cell differentiation protein Mcl-1 (Homo sapiens) (Q07820 whole entry, looked up): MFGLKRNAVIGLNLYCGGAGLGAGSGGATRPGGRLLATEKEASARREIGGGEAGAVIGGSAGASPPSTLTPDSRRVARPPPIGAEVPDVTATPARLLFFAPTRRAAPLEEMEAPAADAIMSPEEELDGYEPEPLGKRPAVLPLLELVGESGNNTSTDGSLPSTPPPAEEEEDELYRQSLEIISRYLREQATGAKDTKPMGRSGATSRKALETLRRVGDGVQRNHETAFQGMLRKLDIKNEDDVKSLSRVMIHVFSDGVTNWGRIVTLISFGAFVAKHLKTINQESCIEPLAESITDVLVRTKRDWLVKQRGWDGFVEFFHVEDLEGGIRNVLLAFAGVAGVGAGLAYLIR

The test has as its target Induced myeloid leukemia cell differentiation protein Mcl-1 (Homo sapiens) (UniProt Q07820). In words: Mcl-1/Noxa binding inhibitors, primary screen, biochemical, TR-FRET, 1536-well (AID 1022).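 Note: His-tagged Mcl-1 with rhodamine Noxa BH3 peptide and terbium anti-His antibody; 0% = Mcl-1 plus Noxa peptide wells and 100% = peptide-only wells.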 Particulars: TR-FRET Mcl-1/Noxa peptide binding, 2 h; at 21.7 µM; stronger effect = higher value. (In general: TR-FRET usually uses a lanthanide donor and a delayed reading to cut background.)
In the case of `Cc1nc2cc3c(cc2s1)OCO3`, the inhibition was 4.53% (inactive).

With `Cc1c(C(=O)N/N=C/c2ccccc2)[nH]c2c([N+](=O)[O-])cccc12`, the inhibition is 21% (inactive).

With `CN(C(=O)Nc1ccc(Cl)cc1)n1cnc2ccccc2c1=O`, the inhibition was -0.02% (inactive).

As for `Cc1ccc2cc(/C=N/NC(=O)[C@@H]3CCCN3)c(Cl)nc2c1`, the inhibition is 5.95% (inactive).

`CC(C)(C)n1cnnc1Sc1ccc([N+](=O)[O-])cn1`: the inhibition was 2.83% (inactive).

On to `CC(C)(C)c1ccc(CCC2OCC(CN3CCOCC3)O2)cc1` (stereo not drawn), for which the inhibition is -0.05% (inactive).

On to `COCCn1c(SCC(=O)Nc2cc(OC)ccc2OC)nc2c(c1=O)SC(C)C2` (stereo not drawn), for which the inhibition was 1.76% (inactive).

For the compound `CC(=O)N1N=C(c2ccncc2)OC1(Cc1ccccc1)Cc1ccccc1`, the inhibition is 5.2% (inactive).

In the case of `Cc1cc(C(=O)N/N=C/c2ccc(O)c([N+](=O)[O-])c2)c(C)n1-c1ccc(F)cc1`, the inhibition is 87.3% (active).

Consider `COc1ccc(CCNCC(O)Cn2ccc3ccccc32)cc1OC` (stereo not drawn), for which the inhibition was 15.7% (inactive).

As for `COC(C[C@H](O)CC(=O)COCc1ccccc1)OC`, the inhibition was 3.71% (inactive).

Consider `COc1ccc(NC(=O)COc2ccc(C(=O)OCC(=O)N(C)C3CCS(=O)(=O)C3)cc2OC)cc1` (stereo not drawn), for which the inhibition was -10.9% (inactive).

Turning to `Cn1nccc1NC(=O)Nc1ccc(OC(F)(F)F)cc1`, the inhibition was -2.66% (inactive).

In the case of `O=C(NNC(=O)c1cnccc1C(F)(F)F)c1ccc(Cl)cc1`, the inhibition is 11.9% (inactive).

On to `CCCCSc1nnc2c(n1)OC=Nc1ccccc1-2`, for which the inhibition is 12.5% (inactive).

Consider `Cc1nc(CNS(=O)(=O)c2cc([N+](=O)[O-])ccc2C)cs1`, for which the inhibition was -0.49% (inactive).

On to `Cc1ccc(-c2c[n+](CC(=O)Nc3ccccc3)c3n2CCC3)cc1`, for which the inhibition was -9.73% (inactive).

`COc1ccc(Cc2nnc(NC(=O)Cc3cccs3)s2)cc1`: the inhibition is 101% (active).

On to `C#CCO[C@@H]1C[C@H](n2cnc3c(=O)[nH]c(NC(=O)C(C)C)nc32)O[C@@H]1CO`, for which the inhibition was -275% (inactive).

`Nc1ncc(-c2cc3ccccc3oc2=O)s1`: the inhibition is 21.7% (inactive).

In the case of `CCN1C(=O)/C(=C2/Sc3ccccc3N2CCCS(=O)(=O)O)SC1=S`, the inhibition is 23% (inactive) and 61.3% (active).

As for `Cc1cc(-c2n[nH]c(=S)n2/N=C/C(Br)=C/c2ccccc2)n[nH]1`, the inhibition is 59.6% (active).

As for `COC(=O)Cc1nc2ccccc2[nH]1`, the inhibition was 9.2% (inactive).

For the compound `Cc1ccc(NN=Nc2nc3c([nH]2)c(=O)n(C)c(=O)n3C)cc1`, the inhibition is 55.6% (active).

For the compound `O=C(Nc1cccc2ncccc12)C(Cl)(Cl)Cl`, the inhibition was 11.1% (inactive).

With `O=C(Nc1ccc(Cl)cc1)Nc1nnc(/C=C/c2ccccc2)s1`, the inhibition was 91.2% (active).

Regarding `Cc1ccccc1NC(=S)Nc1cccc([N+](=O)[O-])c1`, the inhibition is 11.3% (inactive).

In the case of `Cc1ccc(/C=N/NC(=O)CN2CCN(Cc3ccccc3)CC2)s1`, the inhibition is 14.9% (inactive).

Take `CCOC(=O)Cn1c(N)c(C(=O)OC)sc1=S`: the inhibition was 5.93% (inactive).

Regarding `Cc1onc(-c2ccccc2)c1C(=O)N=C(N)c1ccc(Cl)cc1`, the inhibition was 13.2% (inactive).

Take `CC(=O)NC1C(OCc2ccccc2)OC(COC(C)=O)C(OC(C)=O)C1OC(C)=O` (stereo not drawn): the inhibition was 10.8% (inactive).

With `COc1cc(C(F)(F)F)nc2c(Br)c(C(C)(C)C)nn12`, the inhibition is 7.39% (inactive).

Consider `Cc1cc(OCCCCOc2ccc(C#N)cc2)ccc1[N+](=O)[O-]`, for which the inhibition was 5.03% (inactive).

On to `CCOC(=O)C1CCN(C(=O)Nc2cccc(OC)c2)CC1`, for which the inhibition is -13.3% (inactive).

Turning to `COc1cccc(N2C(=O)CC(N3CCc4ccccc4C3)C2=O)c1` (stereo not drawn), the inhibition was -10.9% (inactive).

As for `Cc1ccc(/C=C(\C#N)C(=O)Nc2cccc3ncccc23)o1`, the inhibition was 65.7% (active).

Turning to `Cc1cc(C)c(C2C3=C(Nc4c2c(C)nn4-c2ccccn2)c2ccccc2C3=O)c(C)c1` (stereo not drawn), the inhibition is 12.5% (inactive).

On to `C=CCNC(=O)CSc1nc2scc(-c3ccco3)c2c(=O)n1CC=C`, for which the inhibition was 8.55% (inactive).

Take `O=C(Nc1cccnc1)c1ccc(Cl)c([N+](=O)[O-])c1`: the inhibition was 14.2% (inactive).

Turning to `COc1ccccc1CNC(=O)Cn1c(=O)oc2cc(Cl)ccc21`, the inhibition is -8.08% (inactive).

Regarding `Cc1cc(=O)n2[nH]c(-c3sccc3-n3c(C)ccc3C)cc2n1`, the inhibition is 50.6% (active).

Take `O=S(=O)([N-]c1nc2ccccc2nc1-[n+]1ccc(Cc2ccccc2)cc1)c1ccc(Br)s1`: the inhibition is 15.5% (inactive).

In the case of `COC(=O)/C=C\C(=O)Nc1cccc([N+](=O)[O-])c1`, the inhibition is 64.5% (active).

On to `CC(C)(C)NC(=O)Cn1cnc2cc([N+](=O)[O-])ccc2c1=O`, for which the inhibition was 27.1% (inactive).

Consider `COc1ccc2c(CN3CCN(S(=O)(=O)c4cccs4)CC3)cc(=O)oc2c1`, for which the inhibition was -3.37% (inactive).

As for `COc1cccc(C(=O)n2ccc(-c3cccs3)n2)c1`, the inhibition is 1.68% (inactive).

Turning to `C/C(=N/Nc1nc(-c2ccccc2)c(CC(=O)O)s1)c1ccccc1`, the inhibition was 55.8% (active).

Turning to `COc1ccc2c(CC(=O)OCC(=O)NC(N)=O)coc2c1`, the inhibition was 8.39% (inactive).

For the compound `COc1ccc(C/C(N)=N/OC(=O)c2ccco2)cc1OC`, the inhibition was 64.8% (active).

Take `O=C(NNC(=S)Nc1ccccc1)c1cccc(S(=O)(=O)N2CCOCC2)c1`: the inhibition was 1.14% (inactive).

Consider `N#CCC(=O)N/N=C/c1cn(Cc2ccc3ccccc3c2)c2ccccc12`, for which the inhibition was 27.9% (inactive).

Consider `Cc1cc(C)c(C#N)c(N2CCC(C(N)=O)CC2)n1`, for which the inhibition is 6.16% (inactive).

`O=C(/C=C/c1ccc(Cl)c([N+](=O)[O-])c1)c1ccc(O)cc1`: the inhibition was -1.19% (inactive).

`O=C(c1ccc(F)cc1)C1CCN(Cc2cn[nH]c2-c2ccccc2)CC1`: the inhibition is -14.2% (inactive).

For `C=CC1C(OC2OC(CO)C(O)C(O)C2O)OC=C(C(=O)OC)C1CC1CC(=O)CC(CC(=O)CCc2ccc(O)cc2)O1` (stereo not drawn), the inhibition is 18.5% (inactive).

With `Cc1[nH]c2ccccc2c1/C=N\NC(=O)Cn1nnc(-c2ccccc2)n1`, the inhibition was 62.8% (active).

Turning to `CCOC(=O)C1=NN(c2ccc(Cl)cc2)/C(=C/C2=NCCc3cc(OC)c(OC)cc32)S1`, the inhibition was 1.42% (inactive).

With `Cn1c(SCC(=O)N2CCOCC2)nnc1-c1ccc2ncccc2c1`, the inhibition was -9.25% (inactive).

`CC(C)Cc1nnc(NC(=O)CCC(=O)Nc2ccc3cn[nH]c3c2)s1`: the inhibition was 32.1% (inactive).

`CN1CCN(c2ccc(S(=O)(=O)Nc3ccccc3)cc2[N+](=O)[O-])CC1`: the inhibition was -7.35% (inactive).

Turning to `Cc1ccc(C)c2[nH]c(=O)c(CN(Cc3cccnc3)C(=S)NCc3ccco3)cc12`, the inhibition is 4.29% (inactive).

Consider `O=[N+]([O-])c1cccc(-c2nnc3c4ccccc4c4ccccc4n23)c1`, for which the inhibition was 20.8% (inactive).

On to `Cc1c(NC(=O)c2cc(-c3ccc(Cl)s3)nc3ccccc23)c(=O)n(-c2ccccc2)n1C`, for which the inhibition was -5.37% (inactive).

Take `CCn1cc(C(=O)NCC2COc3ccccc3O2)c2cc(OC)c(OC)cc2c1=O` (stereo not drawn): the inhibition was -0.39% (inactive).

On to `Cc1ccc(OCC(=O)c2cc(C)n(Cc3ccco3)c2C)c([N+](=O)[O-])n1`, for which the inhibition was 8.57% (inactive).

As for `CCCSc1nc2c(c(=O)n(C)c(=O)n2C)n1Cc1ccc(C)cc1`, the inhibition was -4.96% (inactive).

For `O=C(CSc1nnc(Nc2ccccc2)s1)Nc1cccnc1Cl`, the inhibition was 9.43% (inactive).

`CC1=C/C(=N\OS(=O)(=O)c2ccccc2)C=CC1=O`: the inhibition is 61.2% (active).

On to `CCn1cc(C(=O)NCc2ccc3c(c2)OCO3)c2cc(OC)c(OC)cc2c1=O`, for which the inhibition was 74.5% (active).

For `O=C(NC(=O)N1CCSCC1)c1c(Cl)cccc1Cl`, the inhibition was 2.15% (inactive).

As for `Clc1ccc(C2=CSC3=Nc4cccc5cccc(c45)N23)cc1`, the inhibition is 61.8% (active).

As to `Cc1ccc(N2C(=O)CC(Sc3ncn[nH]3)C2=O)cc1` (stereo not drawn), the inhibition is -10.1% (inactive).

With `CCn1c(=O)c2cc(C(=O)Nc3cccc(C(C)=O)c3)sc2c2ccccc21`, the inhibition was -88.5% (inactive).

As for `CCN(/N=C/c1ccc(N(C)C)cc1)c1nc2ccccc2[nH]1`, the inhibition is 81% (active).

In the case of `C=CCn1c(CSc2nc3ccccc3s2)nnc1SCC(=O)NCc1ccco1`, the inhibition was 51.2% (active).

Turning to `O=C(CSc1nnc(-c2ccco2)n1CC1CCCO1)c1ccccc1` (stereo not drawn), the inhibition was 5.57% (inactive).

Take `O=[N+]([O-])c1ccc(N=Cc2c(O)ccc3ccccc23)cc1`: the inhibition is -1.02% (inactive).

In the case of `OCC1(Cc2ccccc2C(F)(F)F)CCN(Cc2ccncc2)CC1`, the inhibition is 13.3% (inactive).

In the case of `COc1ccc(-c2ccc(OC(=O)NC3CCS(=O)(=O)C3)cc2)cc1` (stereo not drawn), the inhibition is -3.15% (inactive).

In the case of `CCN1CCN(c2nc(Nc3cccc(F)c3)nc(N)c2[N+](=O)[O-])CC1`, the inhibition was 56.7% (active).

With `O=C(COC(=O)/C=C/c1ccc2c(c1)OCO2)NC1CCS(=O)(=O)C1` (stereo not drawn), the inhibition was 16% (inactive).

In the case of `O=C(CN1C(=O)/C(=C\c2ccccc2F)SC1=S)Nc1nc2ccccc2s1`, the inhibition is 11.5% (inactive).

As for `Cc1ccc(OC(=O)c2c(C)nn(-c3ccccc3)c2C)cc1`, the inhibition was -10.1% (inactive).
